Data as given in PubChem BioAssay AID1159580 (chemical genetic matrix, 2015).
Where “and” joins values, the source holds several entries; their conditions need not be identical. Equal values may be shown once. In all, about 5,500 compounds went through this assay and about 2,000 (36%) were called active. Not shown: some 18% with an inconclusive outcome. Cut-off read from the data, not from the text of the source: active = normalized growth mostly below about 0.91 (no sharp cut-off); inconclusive = no clear call, values can overlap the other calls; inactive = mostly above about 0.92. The list shows a part of the results.

Assay: chemical genetic growth profiling, strain panel (AID 1159580);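 note: tested at 20 µM; growth read once vehicle control cultures reached saturation at 30 °C; 1 = growth at the plate median or of vehicle wells; lower values mean less growth of the strain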
Details: S. cerevisiae deletion strains, growth OD

Measured: normalized growth

CC1(C)S[C@@H]2[C@H](NC(=O)[C@H](NC(=O)N3CCNC3=O)c3ccccc3)C(=O)N2C1C(=O)O (stereo partly drawn)
inactive: locus YAL021C, strain ccr4, hits give low values 0.989 | locus YAL026C, strain drs2, hits give low values 0.984 | locus YAL030W, strain snc1, hits give low values 0.969 | locus YBL061C, strain skt5, hits give low values 0.971 | locus YBR009C, strain hhf1, hits give low values 0.995 | locus YBR021W, strain FUR4, hits give low values 1.04 | locus YBR023C, strain chs3, hits give low values 0.979 | locus YBR171W, strain sec66, hits give low values 0.974 | locus YBR229C, strain ROT2, hits give low values 1 | locus YBR231C, strain swc5, hits give low values 0.984 | locus YBR279W, strain paf1, hits give low values 0.993 | locus YCL011C, strain gbp2, hits give low values 0.964 | locus YCL016C, strain dcc1, hits give low values 0.986 | locus YCL029C, strain bik1, hits give low values 0.99 | locus YCL061C, strain MRC1, hits give low values 0.99 | locus YCL069W, strain vba3, hits give low values 0.996 | locus YCR088W, strain abp1, hits give low values 0.985 | locus YDL005C, strain med2, hits give low values 0.978 | locus YDL035C, strain GPR1, hits give low values 0.992 | locus YDL040C, strain nat1, hits give low values 0.984 | locus YDL074C, strain BRE1, hits give low values 1.06 | locus YDL101C, strain DUN1, hits give low values 0.998 | locus YDL134C, strain PPH21, hits give low values 1 | locus YDL185W, strain tfp1, hits give low values 0.952 | locus YDL192W, strain arf1, hits give low values 0.982 | locus YDR001C, strain nth1, hits give low values 0.975 | locus YDR069C, strain doa4, hits give low values 0.988 | locus YDR101C, strain arx1, hits give low values 1.03 | locus YDR137W, strain rgp1, hits give low values 0.977 | locus YDR159W, strain sac3, hits give low values 1 | locus YDR162C, strain NBP2, hits give low values 0.972 | locus YDR195W, strain ref2 0.995 | locus YDR297W, strain sur2, hits give low values 0.979 | locus YDR318W, strain mcm21, hits give low values 0.988 | locus YDR334W, strain swr1, hits give low values 0.935 | locus YDR335W, strain msn5, hits give low values 0.971 | locus YDR388W, hits give low values 0.987 | locus YDR392W, strain spt3, hits give low values 0.908 | locus YDR502C, strain sam2, hits give low values 1 | locus YEL003W, strain gim4, hits give low values 0.994 | locus YEL037C, strain rad23, hits give low values 0.984 | locus YEL061C, strain CIN8 (second series), hits give low values 0.984 | locus YEL061C, strain CIN8, hits give low values 0.996 | locus YER015W, strain faa2, hits give low values 0.971 | locus YER016W, strain bim1, hits give low values 1 | locus YER110C, hits give low values 0.982 | locus YER111C, strain swi4, hits give low values 0.983 | locus YER155C, strain BEM2 (second series), hits give low values 0.993 | locus YER155C, strain BEM2, hits give low values 1.01 | locus YER167W, strain BCK2, hits give low values 0.997 | locus YFR010W, strain ubp6, hits give low values 0.967 | locus YGL078C, strain dbp3, hits give low values 0.989 | locus YGL086W, strain mad1, hits give low values 1.02 | locus YGL167C, strain pmr1, hits give low values 0.987 | locus YGL173C, strain kem1, hits give low values 0.967 | locus YGL227W, strain vid30, hits give low values 0.994 | locus YGL240W, strain doc1, hits give low values 1 | locus YGL248W, strain PDE1, hits give low values 1.01 | locus YGL253W, strain hxk2, hits give low values 0.996 | locus YGR135W, strain pre9, hits give low values 0.95 | locus YGR252W, strain gcn5, hits give low values 1 | locus YHR013C, strain ard1, hits give low values 0.957 | locus YHR027C, strain rpn1, hits give low values 0.966 | locus YHR030C, strain SLT2, hits give low values 0.984 and 0.983 | locus YHR079C, strain IRE1 (second series), hits give low values 0.983 | locus YHR079C, strain IRE1, hits give low values 0.963 | locus YHR094C, strain hxt1, hits give low values 0.982 | locus YHR129C, strain ARP1, hits give low values 0.997 | locus YHR142W, strain chs7, hits give low values 0.955 | locus YHR200W, strain rpn10, hits give low values 0.989 | locus YIL066C, strain RNR3, hits give low values 0.99 | locus YIL073C, strain SPO22, hits give low values 0.902 | locus YIL125W, strain kgd1, hits give low values 1 | locus YIR030C, strain dcg1, hits give low values 0.969 | locus YJL092W, strain hpr5, hits give low values 0.988 | locus YJL095W, strain BCK1 (second series), hits give low values 0.989 | locus YJL095W, strain BCK1, hits give low values 1.04 and 0.971 | locus YJL115W, strain asf1, hits give low values 0.96 | locus YJL129C, strain trk1, hits give low values 1.01 | locus YJL134W, strain LCB3, hits give low values 0.993 | locus YJL154C, strain vps35, hits give low values 0.972 | locus YJL164C, strain tpk1, hits give low values 0.996 | locus YJL166W, strain qcr8, hits give low values 0.956 | locus YJL168C, strain set2, hits give low values 0.998 | locus YJL187C, strain SWE1 (second series), hits give low values 1 | locus YJL187C, strain SWE1, hits give low values 0.988 | locus YJR043C, strain POL32, hits give low values 1.03 | locus YJR066W, strain TOR1, hits give low values 0.966
